This is a sample that favours compounds with a hit; in the whole collection about 21% have one here.
D3 ag: activates the human D3 dopamine receptor; P35462; D3R DiscoveRx beta-arrestin cells, luminescence, 90 min; max activation, %; 410,000 tested, 0.58% active; in the data active = max activation above about 30%; also: 0% is about no effect
Target sequence (P35462 whole entry, looked up): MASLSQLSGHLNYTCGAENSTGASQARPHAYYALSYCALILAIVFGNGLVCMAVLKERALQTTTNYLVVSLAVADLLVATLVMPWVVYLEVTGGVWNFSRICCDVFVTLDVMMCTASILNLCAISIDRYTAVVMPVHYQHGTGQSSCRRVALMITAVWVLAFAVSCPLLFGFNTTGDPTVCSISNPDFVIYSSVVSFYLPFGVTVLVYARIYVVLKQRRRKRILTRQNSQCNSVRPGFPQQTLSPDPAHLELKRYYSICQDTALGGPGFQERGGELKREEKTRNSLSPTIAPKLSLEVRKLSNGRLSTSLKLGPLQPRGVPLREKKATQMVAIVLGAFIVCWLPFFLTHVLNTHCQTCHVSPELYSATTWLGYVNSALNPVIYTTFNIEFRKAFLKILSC
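Agonist-mode cell screen: cells plated at 1500/well and incubated overnight at 37 °C, then exposed to library compounds for 90 min at 37 °C. Detection reagent was added for 30–60 min at room temperature, and luminescence was read.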
D3 antag: blocks the human D3 dopamine receptor; max response, negative = inhibition, %; 360,000 tested, 2.5% active; P35462; D3R cells, DiscoveRx beta-arrestin luminescence, antagonist mode; hits give low values; AID 652054; in the data active = max response below about -50%; inconclusive = no clear call, values can overlap the other calls; also: % is scaled to controls: 0 for no effect and ±100 for the full control effect
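Cells plated overnight at 1500 cells/well, then exposed to library compounds with dopamine controls for 90 minutes at 37 degrees C. DiscoveRx reagent added for 30–60 minutes at room temperature; luminescence read, quantitative HTS format.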
TDP1 cell noCPT: qHTS for Inhibitors of human tyrosyl-DNA phosphodiesterase 1 (TDP1): qHTS in cells in absence of CPT | DT40 Tdp1-/- hTDP1 cells, no CPT, ATP luminescence, 48 h | Potency, µM (titrated, usually from 46.2 µM), without a hit: at the top dose activity change, negative = growth inhibition, hits mostly inhibitors | 420,000 tested, 15% active | AID 686978, 2013; also: potency is read from the fitted curve at half-maximal effect; % is scaled to controls: 0 for no effect and ±100 for the full control effect; nearly all actives have a fitted effect of over 55% in size
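No-CPT arm: Tdp1-/-;hTDP1 DT40 cells (400/well) plus compounds, incubated ≥48 hr at 37 °C. Readout CellTiter-Glo luminescence.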
IL1B secr inh: blocks inflammasome-driven IL-1 beta release | THP-1 LPS/ATP IL-1B secretion, AlphaLISA, 16 h; hits give low values | activity change, % at 57.5 µM | 360,000 tested, 4.7% active; in the data active = activity change below about -50%; inconclusive = mostly about -30% to -49%; also: % is scaled to controls: 0 for no effect and ±100 for the full control effect
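Secreted IL-1B measured by AlphaLISA bead assay after 16 h compound exposure of THP-1 cells; compounds (final up to 57.5 uM) added 1 h before LPS (250 ng/mL) and ATP (1.25 mM) stimulation; lower signal means less secretion.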
ClpP mod: qHTS Assay for Activators of ClpP; purified B. subtilis ClpP, FRET peptide cleavage, 20 min; AID 651965, 2013; Potency, µM (series often up to 57.5 µM), without a hit: at the top dose activity change, negative = active; ATP-dependent Clp protease proteolytic subunit (Bacillus subtilis (strain 168)), P80244; 340,000 tested, 1.9% active; active = well fitted falling curve with a large enough effect; inconclusive = small, poorly fitted or top-dose-only effect; inactive = no such curve, though single readings can be large or run the other way; also: potency is read from the fitted curve at half-maximal effect; the source files actives as falling curves though it sought activators and does not explain the sign; nearly all actives have a fitted effect of over 65% in size
Target sequence (P80244 whole entry, looked up): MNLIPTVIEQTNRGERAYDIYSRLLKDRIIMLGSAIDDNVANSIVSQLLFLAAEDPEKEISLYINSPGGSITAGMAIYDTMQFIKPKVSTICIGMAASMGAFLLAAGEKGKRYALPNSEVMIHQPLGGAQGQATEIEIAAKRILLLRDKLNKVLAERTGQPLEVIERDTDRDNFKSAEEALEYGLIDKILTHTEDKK
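FRET quenching reversal measured ClpP activation: 10 microg/mL B. subtilis ClpP at pH 8 with the FRET-FV decapeptide, read at 430 nm after 320 nm excitation. The 20-min minus 0-min signal was scaled between DMSO/no-enzyme wells and ADEP (5.8 microM final).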
TDP1 cell CPT: DT40-hTDP1 cell growth loss with CPT; chicken DT40 Tdp1-/-;hTDP1 cells + 20 nM CPT, ATP luminescence, 48 h; Potency, µM (doses to about 46.2 µM), without a hit: top-dose activity change, negative = growth inhibition, hits mostly inhibitors; 420,000 tested, 12% active; also: potency is read from the fitted curve at half-maximal effect; % is scaled to controls: 0 for no effect and ±100 for the full control effect; nearly all actives have a fitted effect of over 55% in size
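Chicken DT40 Tdp1-/- cells complemented with human TDP1, 400 cells/well, exposed to compounds plus 20 nM camptothecin for at least 48 h at 37 C; viability read as ATP content by CellTiter-Glo luminescence.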
The depositor's hits bear a star; ? = inconclusive; · = no result shown; [ ] = another dose, or the depositor's remark. Unless noted, calls follow the shape of the dose curve; as a rule, active = well fitted inhibition curve with a large enough effect; inconclusive = small, poorly fitted or top-dose-only effect; inactive = flat fitted curve, though single readings scatter.

SMILES	D3 ag	D3 antag	TDP1 cell noCPT	IL1B secr inh	ClpP mod	TDP1 cell CPT
O=C(CSCc1c(F)cccc1F)Nc1ccccc1	-18.1	?	-22.4%	-0.3	·	-19.6%
C[C@H]1CCC[C@@]2(O[C@@H](CCO)C[C@@H](O)[C@@H]2O)O1	1.7	9.4	-6.8%	23.3	-1.7%	1.3%
CCOC(=O)c1[nH]c(C)c(CCC(=O)Nc2cccc(C(F)(F)F)c2)c1C	-5.8	·	?	·	0.1%	?
CS(=O)(=O)c1ccc(S(=O)CC(=O)OCc2ccccc2)c([N+](=O)[O-])c1 (configuration not stated)	-29.2	-90.2*	0.326µM*	-163.5*	·	0.231µM*
CC1(C(=O)NS(=O)(=O)c2cccc(C#N)c2)CCN1C(=O)C1(c2ccc(Cl)cc2)CCC1 (configuration not stated)	2.0	10.7	5.1%	-13.7	-1.1%	7.7%
CC(C)[C@H](NC(=O)C1CC(=O)N(c2ccc3c(c2)OCCO3)C1)C(=O)NC1CCCC1 (some centres not stated)	2.8	2.6	4.8%	19.1	-0.7%	-10.5%
Cc1cc(NC(=O)CCSc2ccccc2)no1	-12.5	-4.2	-0.1%	60.2	0.1%	-8.0%
COc1ccc(OC(=O)c2cnc3n(c2=O)CCS3)cc1	-1.7	4.5	-16.0%	-0.9	0.7%	-9.7%
CCN(CC)S(=O)(=O)c1cc(NC(=O)COC(=O)c2c(C)noc2C)ccc1C	3.6	37.6	-19.7%	-50.2*	-2.0%	?
Cc1ccc2[nH]c(-c3cccc(N)c3)cc2c1	4.0	-20.7	-3.7%	-17.3	15.8µM*	-13.2%
CN(C(=O)C1CCC(=O)N(CCc2ccc(Cl)cc2)C1)C1CCOCC1 (configuration not stated)	-1.2	-2.0	0.1%	-2.2	-1.9%	-5.2%
CCOC(=O)c1scc(-c2ccc(C)cc2)c1S(=O)(=O)Nc1ccc(OC)c(Cl)c1	-1.3	·	14.6µM*	·	-0.6%	16.4µM*
Cc1cccc(C)c1NC(=O)CN1C(=O)S/C(=C\c2cccn2-c2cccc(C(=O)O)c2)C1=O	2.5	18.9	-6.4%	7.5	28.2µM*	1.4%
O=C(NCCN1CCCCC1)Nc1ccccc1Cl	-16.0	-16.2	12.0%	-3.7	-1.0%	-2.9%
CC1CCN(S(=O)(=O)c2cc(C(=O)N3CCN(c4ncccn4)CC3)ccc2Br)CC1	2.2	17.1	23.1µM*	-18.1	-11.7%	?
c1cncc(CNc2nc(-c3ccoc3)nc3ccccc23)c1	·	·	20.6µM*	·	·	?
Cn1c(NCCc2ccccc2)cc(=O)n(C)c1=O	3.2	16.1	-15.8%	-10.6	0.9%	0.0%
CCCNC(=O)c1ccc(N2CCC3(CC2)CC(c2ccccc2)=NO3)c(NC(=O)c2cccc(OC)c2)c1	25.2	39.5	13µM*	7.7	?	?
COc1cccc(N2[C@@H](CC(=O)O)c3cc(C(F)(F)F)ccc3S2(=O)=O)c1	-7.3	-11.9	-10.1%	-2.8	-3.8%	3.6%
O=C(NC1CCCC1)C(c1ccccc1)n1c(CSCCOc2ccccc2)nc2ccccc21 (configuration not stated)	8.0	43.4	16.4µM*	23.8	-2.7%	?
COc1cccc(C(C)NC(=O)Nc2cccc(C(F)(F)F)c2)c1 (configuration not stated)	-4.2	6.6	10.3µM*	5.9	-0.9%	20.6µM*
CN1CCN(c2ccc(C(=O)NC3CCCCC3)cc2[N+](=O)[O-])CC1	0.0	-2.6	-24.6%	17.8	-0.2%	-15.6%
OC1c2c(F)cccc2N=C2CCCCN21 (configuration not stated)	0.0	-6.3	?	41.7	4.9%	8.2µM*
COc1ccc(CCNC(=O)CN(c2ccc(OC)c(OC)c2)S(=O)(=O)c2ccccc2)cc1OC	4.6	20.3	-0.5%	3.8	-3.9%	-8.5%
O=C(N/N=C/c1ccccn1)c1cc(C2CC2)nc2ccccc12	-16.1	-0.8	?	-102.1*	·	23.1µM*
SMILES	D3 ag	D3 antag	TDP1 cell noCPT	IL1B secr inh	ClpP mod	TDP1 cell CPT
CC(=O)N1CCN(C(=O)c2ccc(Cl)c(S(=O)(=O)N3CC(C)OC(C)C3)c2)CC1 (configuration not stated)	-1.3	7.7	8.8%	-1.3	-1.1%	-0.6%
O=c1cc(CN2CCOCC2)c2c(ccc3ccccc32)o1	3.4	25.4	?	-10.1	?	-23.8%
O=C(Nc1ccc(C(=O)O)cc1)Nc1cccc([N+](=O)[O-])c1	4.3	-19.8	-17.8%	24.1	-0.5%	-8.4%
O=C(Nc1cccc(-n2cnnn2)c1)c1cnccc1Cl	-1.1	-19.7	1.4%	-3.3	1.2%	23.5%
CCOc1ccc(CCNC(=O)CN2C(=O)COc3ccc(S(=O)(=O)N4CCCC4)cc32)cc1	-0.5	·	?	·	0.2%	?
Cn1c(SCC(=O)Nc2ccccc2)nc2c([nH]c3ccccc32)c1=O	0.9	-20.7	?	25.0	47.4%	?
O=C(NC(=S)Nc1cccc(O)c1)C12CC3CC(CC(C3)C1)C2	-3.3	-24.3	?	0.0	-2.9%	?
COc1cc(N)c(Cl)cc1C(=O)OCC(=O)Nc1cccnc1Cl	-2.4	-12.8	-23.4%	-12.1	28.2µM*	-17.7%
CC(C)(C)OC(=O)NCc1ccc(NC(=O)c2nc[nH]c2C(=O)N[C@@H](Cc2ccccc2)C(=O)OC(C)(C)C)cc1	12.8	0.0	11.6µM*	?	-25.3%	14.6µM*
COc1ccc(NC(=O)c2cc([N+](=O)[O-])ccc2N2CCCCC2)cc1OC	2.1	-8.8	?	12.3	-6.4%	20.6µM*
O=C(c1cc(-c2cccnc2)nc2ccccc12)N1CCN(S(=O)(=O)c2cccs2)CC1	-0.5	12.7	23.1µM*	5.3	-0.2%	?
C[C@@H]1C=C(C(=O)NCc2nc3ccccc3[nH]2)O[C@H](OCc2ccc(CO)cc2)C1	3.0	10.7	?	0.3	-5.0%	16.4µM*
COc1ccc(Cl)cc1NC(=O)c1cc2ccc3ccc(C)[nH]c3c2n1	5.1	·	23.1µM*	·	?	?
COc1ccc(-n2ccc(-c3sc(NCc4cc(OC)c5c(c4)OCO5)nc3C)n2)cc1	·	·	?	·	·	-10.0%[9.04 µM]
